# Laboratory results published in article PMC4336329 (PLoS ONE, 2015).
# The campaign covered roughly 310,000 compounds. About 14,000 (4.5%) showed an effect of 50% or more. The effect is printed as a negative number. This excerpt belongs to a sample that is enriched for strong results.
# Target: human ether-à-go-go-related gene (hERG) potassium channel (human, UniProt Q12809)
# Assay: primary screen, population patch clamp on CHO cells stably expressing hERG; higher = less effect of the substance
# 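Also: peak tail current of the secondary pulse compared with the same well before compound.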
# Chain of human ether-à-go-go-related gene (hERG) potassium channel (Q12809 whole entry, looked up): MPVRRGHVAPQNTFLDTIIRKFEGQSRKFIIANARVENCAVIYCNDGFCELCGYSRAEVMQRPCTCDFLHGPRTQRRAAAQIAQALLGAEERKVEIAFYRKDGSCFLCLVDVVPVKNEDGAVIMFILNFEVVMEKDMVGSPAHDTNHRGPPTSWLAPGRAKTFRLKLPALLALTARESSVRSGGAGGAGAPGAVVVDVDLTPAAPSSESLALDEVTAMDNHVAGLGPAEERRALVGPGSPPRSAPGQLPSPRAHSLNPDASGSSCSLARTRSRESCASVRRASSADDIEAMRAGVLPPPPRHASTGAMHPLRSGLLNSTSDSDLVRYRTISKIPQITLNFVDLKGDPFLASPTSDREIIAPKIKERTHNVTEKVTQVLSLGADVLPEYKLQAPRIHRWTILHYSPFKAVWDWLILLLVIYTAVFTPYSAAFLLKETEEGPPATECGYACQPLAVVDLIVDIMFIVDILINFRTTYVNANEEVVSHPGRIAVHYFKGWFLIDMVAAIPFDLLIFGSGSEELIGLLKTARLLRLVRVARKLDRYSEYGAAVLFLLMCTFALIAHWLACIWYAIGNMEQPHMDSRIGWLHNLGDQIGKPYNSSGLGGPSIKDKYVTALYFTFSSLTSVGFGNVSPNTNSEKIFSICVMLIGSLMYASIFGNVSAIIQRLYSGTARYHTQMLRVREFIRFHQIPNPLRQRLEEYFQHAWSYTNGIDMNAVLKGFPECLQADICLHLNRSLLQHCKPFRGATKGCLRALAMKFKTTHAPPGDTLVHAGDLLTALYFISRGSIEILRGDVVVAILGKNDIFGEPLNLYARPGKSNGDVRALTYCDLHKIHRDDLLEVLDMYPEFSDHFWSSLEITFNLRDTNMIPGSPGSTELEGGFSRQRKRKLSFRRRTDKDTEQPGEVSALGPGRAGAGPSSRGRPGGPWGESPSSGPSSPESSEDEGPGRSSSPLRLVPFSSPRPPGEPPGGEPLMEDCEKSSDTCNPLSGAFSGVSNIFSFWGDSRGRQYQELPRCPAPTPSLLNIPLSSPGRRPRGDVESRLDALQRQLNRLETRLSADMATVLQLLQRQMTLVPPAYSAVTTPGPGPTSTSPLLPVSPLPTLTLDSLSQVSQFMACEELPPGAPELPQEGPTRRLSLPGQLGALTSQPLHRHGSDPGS
row,Structure (SMILES),"hERG current change (%, negative = inhibition) at 10uM [%]"
1,CNS(=O)(=O)c1ccc(NC(=S)Nc2ccc3c(c2)OCO3)cc1,8.16
2,O=C1CC(c2ccccc2)CCc2sccc2N1 (stereo not shown),-5.86
3,CCN1CCN(c2ccc(S(=O)(=O)N3CCCCC3)cc2NC(=O)/C=C/c2ccc([N+](=O)[O-])cc2)CC1,-70.8
4,CCC(=O)Nc1ncc2c(n1)CC(c1ccco1)CC2=O (stereo not shown),7.92
5,N#Cc1ccc(CN2CCN(C(=O)c3cn(Cc4ccccc4)nc3-c3cccnc3)CC2)cc1,-72.9
6,CS(=O)(=O)O.CSc1ccc2c(c1)C(N1CCN(C)CC1)Cc1ccccc1S2 (stereo not shown),-65.9
7,CC(C)c1ccc(N2C(=NC(=O)C3CCCO3)SC3CS(=O)(=O)CC32)cc1 (stereo not shown),-9.87
8,CN(/N=C/c1ccco1)C1=NS(=O)(=O)c2ccccc21,4.85
9,O=C(Cc1ccc(Br)cc1)N1CCOCC1,13.6
10,CC1CC(OC(=O)c2ccccc2)(c2ccccc2)C(C)CN1C (stereo not shown),-8.66
11,CN(C)CCCn1c2c(c(SCC(=O)Nc3cccc4ccccc34)nc1=O)CCC2,-38.4
12,CCN(CC)c1ccc(NC(=O)CN2CCN(CC(=O)Nc3ccc(OC)cc3)CC2)cc1,-74.9
13,Cc1cc(C)cc(OCc2ccc(C(=O)NC3CCOC3=O)o2)c1 (stereo not shown),15.9
14,COc1ccc2c(c1OC)C(=O)N(c1ncn[nH]1)C2,13.5
15,COc1ccccc1NC(=O)c1cc2c(=O)n(C)c3ccccc3c2n1C,1.19
16,CCc1ccc(OCC2NCCc3cc(OC)c(OC)cc32)cc1 (stereo not shown),-45.2

row,Structure (SMILES),"hERG current change (%, negative = inhibition) at 10uM [%]"
1,CNC1=CC(=O)CC(c2ccccc2)C1 (stereo not shown),-1.58
2,CCOC(=O)N1CCC(n2c(SCC(=O)N3CCCC3)nc3ccccc3c2=O)CC1,-20.9
3,COc1cc(C(=O)Nc2ccc(Br)cc2C(=O)c2ccccc2)cc(OC)c1OC,12.4
4,CSc1nnc(C)c(=O)n1COC(=O)COc1ccc2ccccc2c1,-7.33
5,CCn1c(SCC(=O)NCCc2ccc(Cl)cc2)nnc1-c1cccs1,-75.8
6,COc1ccc(NC(=O)CN2CCC(C(N)=O)(N3CCCCC3)CC2)c(OC)c1,1.56
7,COCCCN(C(=S)Nc1cc(Cl)cc(Cl)c1)C(C)c1ccncc1 (stereo not shown),-70.6
8,Cc1ccc(C)c(S(=O)(=O)Nc2ccc(C(=O)NCCc3ccccn3)cc2)c1,10.2
9,COCCNC(=O)/C(=C/c1ccccc1Cl)c1ccccc1,-0.406
10,O=C(N/N=C/c1ccc[nH]1)c1ccncc1,20.2
11,O=C(O)C(=O)O.c1ccc(CN2CCN(CCOCCOc3cccc4ccccc34)CC2)cc1,-43.3
12,CC(=O)C1=C(O)C(=O)N(Cc2cccnc2)C1c1ccc(C(C)C)cc1 (stereo not shown),17.1
13,COc1ccc(NC(=O)c2c3c(nc4ccccc24)CCC3)cc1,10.1
14,COc1cccc(CC2(CO)CCCN(CC3=Cc4cc(OC)ccc4OC3)C2)c1 (stereo not shown),-21.5
15,Cc1ccc(S(=O)(=O)N2CCN(C(=O)CCn3nc(C)c(C)c3C)CC2)cc1,11.1
